The campaign covered roughly 48,000 compounds. About 13,000 (27%) showed an effect of 50% or more. Some of the results follow.
These compounds were tested on Wolbachia pipientis (assay: Anti-Wolbachia Cell-Based Screen). Conditions: 5 µM.
Assay type: functional
Set-up: scale not given: in the data most compounds retested in dose-response had high values
For `Cc1noc(C)c1CN(C)C(=O)CN1CC(c2ccccc2)CC1=O` (stereo unspecified), the “Percent Effect” value was -0.5183%.
For `Cc1cc(CN2C[C@@H]3CN(C(=O)c4ccco4)CCO[C@@H]3C2)no1.O=C(O)C(F)(F)F`, the “Percent Effect” value was -7.73%.
With `CCS(=O)(=O)N[C@@H]1CN(Cc2cc(C)on2)C[C@@H]2CCCO[C@@H]21.O=C(O)C(F)(F)F` the “Percent Effect” value was -1.229%.
With `CS(=O)(=O)NC[C@H]1OC[C@@H]2CN(Cc3cccnc3)CC[C@@H]21` the “Percent Effect” value was 117.5%.
With `CCc1nc(CC(=O)N2CCCC2CN2CCCC2)cs1` (stereo unspecified) the “Percent Effect” value was -9.906%.
With `CC(C(=O)N(C)C)N1CCCN(C(=O)Oc2ccccc2)CC1` (stereo unspecified) the “Percent Effect” value was -7.894%.
`O=C(C1CCCC1)N1CCO[C@@H]2CNC[C@@H]21` was tested, and the “Percent Effect” value was -1.725%.
For `CNC(=O)[C@H]1C[C@@H]2CCN(Cc3ccncc3)C[C@H]2O1.O=C(O)C(F)(F)F.O=C(O)C(F)(F)F`, the “Percent Effect” value was 103.5%.
In the case of `Cc1nc(CC(=O)N2CCCC(N(C)Cc3ccccc3)C2)cs1` (stereo unspecified), the “Percent Effect” value is reported as 124%.
For `CN(C)CCN(Cc1ccco1)C(=O)Cc1cn2ccsc2n1`, the “Percent Effect” value was 1.866%.
`Cc1nnsc1CN1C[C@H]2CC[C@@H]1CN(Cc1ccccn1)C2` was tested, and the “Percent Effect” value was -5.416%.
`O=C(O)C(F)(F)F.O=C(O)C(F)(F)F.c1ccc(CN2CCCC3(CCN(CC4CCCO4)CC3)C2)nc1` (stereo unspecified) was tested, and the “Percent Effect” value was 98.44%.
For `CC(C)N(C)Cc1cncc2c1CCN(CC1CC1)C2.Cl.Cl.Cl`, the “Percent Effect” value was 102.9%.
In the case of `COCCNC(=O)[C@H]1C[C@@H]2CCN(Cc3ccncc3)C[C@H]2O1.O=C(O)C(F)(F)F.O=C(O)C(F)(F)F`, the “Percent Effect” value is reported as 99.07%.
In the case of `c1cc(CN2CC[C@@H]3CN(c4cncnc4)C[C@@H]3C2)ccn1`, the “Percent Effect” value is reported as 100.2%.
For `Cc1oc(-c2ccco2)nc1CC(=O)N1CCN(CC(C)(C)O)CC1`, the “Percent Effect” value was -7.111%.
In the case of `CCCSCC(=O)N1C[C@H]2CC[C@@H]1CN(Cc1cccnc1)C2`, the “Percent Effect” value is reported as -15.35%.
In the case of `O=C(O)C(F)(F)F.O=C(O)C(F)(F)F.c1ccc(CO[C@H]2CO[C@@]3(CCN(Cc4ccoc4)C3)C2)nc1`, the “Percent Effect” value is reported as -0.8411%.
With `O=C(O)C(F)(F)F.O=C(O)C(F)(F)F.O=C1[C@H]2CN(Cc3ccoc3)C[C@H]2CN1Cc1ccncc1` the “Percent Effect” value was 1.4%.
`CCCNC(=O)c1cn(C(C)(C)C)c2ncccc12` was tested, and the “Percent Effect” value was 115.3%.
With `CCC1=N[C@@]2(CC[C@@H]3CN(CC)C[C@@H]32)C(=O)N1C` the “Percent Effect” value was 107.7%.
With `O=C(c1csc(-c2ncccn2)n1)N1CCN2CCCCC2C1` (stereo unspecified) the “Percent Effect” value was -3.286%.
For `O=C(O)C(F)(F)F.O=C(O)C(F)(F)F.O=C(O)CN1CCC(F)(F)C2(CCN(c3ccccn3)C2)C1` (stereo unspecified), the “Percent Effect” value was -9.228%.
For `C[C@@H]1C[C@H]2CN(Cc3nccs3)C[C@H]2O1.O=C(O)C(F)(F)F`, the “Percent Effect” value was -5.34%.
With `Cc1noc([C@H]2C[C@H]3OCC[C@H]3N(Cc3ccncc3)C2)n1` the “Percent Effect” value was 9.305%.
In the case of `c1cncc(C(Cn2cnnc2)N2CCOCC2)c1` (stereo unspecified), the “Percent Effect” value is reported as 3.663%.
`CCN1CCN(Cc2csc(C(C)C)n2)CC1` was tested, and the “Percent Effect” value was -0.2652%.
In the case of `Cc1nc(CN2CCO[C@H]3[C@@H](OCc4ccccn4)CC[C@@H]32)cs1.O=C(O)C(F)(F)F.O=C(O)C(F)(F)F`, the “Percent Effect” value is reported as 8%.
`COC1CCC[C@@H]2CN(Cc3csc(C)n3)C[C@H]12.O=C(O)C(F)(F)F` (stereo partly specified) was tested, and the “Percent Effect” value was -10.37%.
In the case of `Cc1ncc(CC(=O)N2C[C@@H]3CC[C@H](C2)N(CC2CCC2)C3)c(=O)[nH]1`, the “Percent Effect” value is reported as 1.908%.
With `Cc1ncsc1CN1CCO[C@H]2[C@H](Oc3ccccn3)CC[C@@H]21.O=C(O)C(F)(F)F.O=C(O)C(F)(F)F` the “Percent Effect” value was -5.284%.
In the case of `O=C(CC1CC1)N[C@@H]1CN(Cc2ccccn2)C[C@@H]2CCCO[C@@H]21.O=C(O)C(F)(F)F.O=C(O)C(F)(F)F`, the “Percent Effect” value is reported as -3.839%.
For `O=C(O)C(F)(F)F.c1ccc(-c2ncc3c(n2)C2(CCN(CC4CC4)C2)COC3)cc1` (stereo unspecified), the “Percent Effect” value was 6.483%.
With `CCc1ccccc1OCCNCCc1c[nH]cn1` the “Percent Effect” value was -3.829%.
`CC(C)C(=O)N1CCCC2(CCCN2Cc2cccnc2)C1` (stereo unspecified) was tested, and the “Percent Effect” value was -11.99%.
For `COCCN1CCN(c2cc(OC)ncn2)Cc2ccc(C)nc21`, the “Percent Effect” value was 108.6%.
In the case of `CC(C)NC(=O)NC[C@H]1C[C@@H]2CCN1C[C@@H]2CN(C)c1ccccc1`, the “Percent Effect” value is reported as -10.33%.
With `Cc1noc(C)c1CN1C[C@H]2CN(Cc3cccc(F)c3)C[C@H]2C1.O=C(O)C(F)(F)F.O=C(O)C(F)(F)F` the “Percent Effect” value was 97.06%.
For `Cc1cc(C)c(CNc2ncnc3c2cnn3C)c(=O)[nH]1`, the “Percent Effect” value was -6.133%.
In the case of `Cc1ccc(OCC(=O)N2CCN[C@H]3CS(=O)(=O)C[C@H]32)cn1`, the “Percent Effect” value is reported as -8.198%.
In the case of `CC(C)c1ocnc1C(=O)N1CCC2(CC1)OCCO2`, the “Percent Effect” value is reported as -1.453%.
`Cc1nc(C2CCN(C(C)C)CC2)sc1Br` was tested, and the “Percent Effect” value was 83.07%.
For `CC[C@H](C)[C@@H](CO)NC(C)Cc1ccccc1F` (stereo partly specified), the “Percent Effect” value was 127.2%.
In the case of `CN1CCN([C@H]2COC[C@@H]3CN(Cc4cccnc4)C[C@@H]32)CC1`, the “Percent Effect” value is reported as 3.012%.
In the case of `Cc1ccc(N2CC[C@@H]3CN(Cc4cccc(C)n4)C[C@@H]3C2)nn1.O=C(O)C(F)(F)F`, the “Percent Effect” value is reported as -3.12%.
For `O=C(c1ccncc1)N1CCN2C[C@H](Oc3cncnc3)C[C@H]2C1`, the “Percent Effect” value was 8.644%.
With `CN1CCC(N2CCOC3(CCCC3)C2)C1=O` (stereo unspecified) the “Percent Effect” value was 17.36%.
With `O=C(N1CCOCC1)[C@@]12CCO[C@@H]1CCN(Cc1ccncc1)C2.O=C(O)C(F)(F)F.O=C(O)C(F)(F)F` the “Percent Effect” value was 97.63%.
With `CC1CCN(C[C@H]2CN3CC[C@H]2C[C@@H]3CNC(=O)c2ccco2)CC1` the “Percent Effect” value was -5.154%.
With `O=C(O)C(F)(F)F.O=C(O)C(F)(F)F.c1ccc(O[C@H]2CO[C@@]3(CCCN(Cc4nccs4)C3)C2)nc1` the “Percent Effect” value was 12.82%.
For `Cn1cc(CN2CCN3C[C@H](Oc4cccnc4)C[C@H]3C2)cn1`, the “Percent Effect” value was -3.726%.
`Cc1noc(C)c1CN1C[C@@H]2CC(F)(F)C[C@@H]2C1.O=C(O)C(F)(F)F` was tested, and the “Percent Effect” value was 103.5%.
`Cc1cccc(CN2C(=O)C[C@H]3[C@@H]2CCN3Cc2nccs2)n1.O=C(O)C(F)(F)F.O=C(O)C(F)(F)F` was tested, and the “Percent Effect” value was 101.6%.
With `Clc1ccccc1CNC(Cn1cncn1)c1ccccc1` (stereo unspecified) the “Percent Effect” value was -5.969%.
With `CCOCCNC1(c2ccc(Cl)cc2)CCOCC1` the “Percent Effect” value was -4.765%.
For `O=C(c1ccno1)N1CC[C@@H]2CN(C3CCOCC3)CCO[C@@H]2C1`, the “Percent Effect” value was 85.56%.
With `O=C1N(Cc2ccccn2)C[C@H]2CN(C3CCC3)CCN12` the “Percent Effect” value was -6.605%.
With `CC(C)CN1C[C@H]2C[C@H](C(=O)NCc3cccnc3)[C@@H](C1)O2` the “Percent Effect” value was -10.23%.
For `O=C(NC1CCC1)[C@@H]1C[C@@H]2CCN(Cc3ccncc3)C[C@H]2O1.O=C(O)C(F)(F)F.O=C(O)C(F)(F)F`, the “Percent Effect” value was -10.63%.
For `O=C(O)C(F)(F)F.O=C(c1ccc[nH]1)N1CCC2(CCCN2Cc2cccnc2)CC1`, the “Percent Effect” value was -12.51%.
`Cc1ccc2c(c1)C(NC(C)C)CC21CCNCC1.Cl` (stereo unspecified) was tested, and the “Percent Effect” value was -5.487%.
For `CCN1CCN(C)C(=O)C12CCN(C(=O)Cc1ccccn1)CC2.O=C(O)C(F)(F)F`, the “Percent Effect” value was 105.5%.
For `CC[C@@H]1N(CC2CC2)CCC[C@]12CCC(=O)N2.O=C(O)C(F)(F)F`, the “Percent Effect” value was -18.87%.
For `CC(C)N(C)Cc1cncc2c1CCN(C1CCOCC1)C2.Cl.Cl.Cl`, the “Percent Effect” value was 97.34%.
In the case of `COCCN1C[C@@H](C)[C@@]2(COCCN(C(=O)c3ccno3)C2)C1.O=C(O)C(F)(F)F`, the “Percent Effect” value is reported as 2.349%.
`COCCN1CCC12CCN(C(=O)Cc1cccs1)C2.O=C(O)C(F)(F)F` (stereo unspecified) was tested, and the “Percent Effect” value was 10.38%.
For `O=C(c1ccccc1)N1CCO[C@@H]2CNC[C@@H]21`, the “Percent Effect” value was 106.9%.
`COCCN1CCO[C@H]2CN(C(=O)c3ccncc3F)C[C@H]21.O=C(O)C(F)(F)F` was tested, and the “Percent Effect” value was -13.21%.
With `CN(CCc1ccccc1)Cc1c(C2CC2)[nH]c2ncccc12` the “Percent Effect” value was 128%.
For `COc1ccccc1CC(C)N(C)CCS(C)(=O)=O` (stereo unspecified), the “Percent Effect” value was -4.195%.
With `CC(C)NC(=O)CN1CCSC2(CCCCC2)C1` the “Percent Effect” value was -91.97%.
For `O=C(CC1CC1)N1C[C@H]2CCN[C@H]2C1`, the “Percent Effect” value was 112.4%.
`CC(C)(O)CNc1ccc(C#N)c(C(F)(F)F)c1` was tested, and the “Percent Effect” value was 7.337%.
For `COCCN1C[C@@H]2[C@@H](OC)CCN(Cc3cccc(C)n3)[C@@H]2C1.O=C(O)C(F)(F)F.O=C(O)C(F)(F)F.O=C(O)C(F)(F)F`, the “Percent Effect” value was 0.3153%.
With `CCC[C@]12CN3C[C@](C)(CN(C1)C3c1[nH]c(=O)[nH]c(=O)c1C)C2=O` (stereo partly specified) the “Percent Effect” value was 118.8%.
With `O=C(Cc1cccnc1)N1C[C@H]2CC[C@@H]1CN(Cc1ccc(F)cc1)C2` the “Percent Effect” value was 4.977%.
In the case of `O=C(Cc1ccccn1)N1C[C@H]2CN(Cc3ccccn3)C[C@H]2C1`, the “Percent Effect” value is reported as 97.89%.
In the case of `CCN1CCC2(CC1)CN(CCO)c1ccccc12`, the “Percent Effect” value is reported as -10.11%.
`O=C(O)C(F)(F)F.c1cnc(N2CCOCC3(CCCN(Cc4cc[nH]n4)C3)C2)nc1` (stereo unspecified) was tested, and the “Percent Effect” value was -14.28%.
In the case of `Cc1ccc([C@]2(O)CC[C@H]3CN(Cc4cccnc4)C[C@H]32)nc1`, the “Percent Effect” value is reported as 129.8%.
In the case of `CSc1nccc(N2CCN(C)C3(CCNC(=O)CC3)C2)n1` (stereo unspecified), the “Percent Effect” value is reported as -8.805%.
In the case of `Cc1noc(C)c1CN1C[C@H](OCC2CC2)[C@H]2OCCC[C@H]21.O=C(O)C(F)(F)F`, the “Percent Effect” value is reported as 2.314%.
With `O=C(C1CC(=O)N(c2ccccc2)C1)N1CCC2(CC1)OCCO2` (stereo unspecified) the “Percent Effect” value was -2.385%.
In the case of `Cc1ccc(O[C@@H]2C[C@H]3CN(c4ncc(F)cn4)CCN3C2)cc1.O=C(O)C(F)(F)F.O=C(O)C(F)(F)F`, the “Percent Effect” value is reported as 83.44%.
In the case of `Cc1cc(CN2CCN3C[C@H](c4ccccc4)[C@@H](CO)[C@H]3C2)on1`, the “Percent Effect” value is reported as 124.7%.
With `CC(C)(C)c1cn(C[C@H]2CC3CCN2C[C@@H]3C(=O)NC2CC2)nn1` (stereo partly specified) the “Percent Effect” value was 12.02%.
In the case of `CN(C)C(=O)[C@H]1C[C@H]2OCC[C@H]2N(Cc2ccccn2)C1`, the “Percent Effect” value is reported as -23.53%.
For `CC(C)c1cc(N2CCCC3(CCN(C)C3)C2)ncn1` (stereo unspecified), the “Percent Effect” value was 23.89%.
`CCN1CCN(Cc2nc(C)no2)CC1` was tested, and the “Percent Effect” value was 8.697%.
`Cc1ccc(N2CCC3(CCCN3Cc3ccn(C)n3)CC2)nn1.O=C(O)C(F)(F)F` was tested, and the “Percent Effect” value was 10.32%.
`CC[C@H]1CN2CC[C@H]1C[C@@H]2CNC(=O)c1ccco1` was tested, and the “Percent Effect” value was -12.57%.

Reference: ChEMBL document CHEMBL3988442, “University of Dundee, Small-Polar-MMV Screening Library” (2021)
